According to PubChem BioAssay (NCATS):
Records with an inconclusive call do not appear. Unmarked numbers belong to inactive results. The source made the active and inactive calls. Calls follow the shape of the dose curve; as a rule, active = well fitted curve in either direction with a large enough effect (not every such curve was filed as active); inconclusive = small, poorly fitted or top-dose-only effect, or another doubt; inactive = flat fitted curve, though single readings scatter.

Assay: NFAT Signaling Pathway (AID 444);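 also: carbachol stimulus at about its EC50 of 1 µM final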
Details: Jurkat NFAT-bla M1, carbachol, beta-lactamase ratio, 5 h; at 7.69 µM (top of the series) unless noted
Procedure, shortened: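 Read-out: CCF4 FRET ratio (460 nm/530 nm) after 1 h RT dye loading, used for %activity and AC50 from titration series. Cells: Jurkat NFAT-β-lactamase/M1 line, treated with compound plus 1 uM carbachol for 5 h, 37 °C.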
% is scaled to controls: 0 for no effect and ±100 for the full control effect.

Row | SMILES | activity change, negative = inhibition
1 | N#C[C@H](c1ccccc1)N1CCCN([C@@H](C#N)c2ccccc2)C1c1ccccc1O (stereo not given in full) | -26.1%
2 | O=C1CNCCCN2CCN(CCCNCC(=O)Nc3ccc(cc3)S(=O)(=O)c3ccc(cc3)NC(=O)CNCCCN3CCN(CCCNCC(=O)Nc4ccc(cc4)S(=O)(=O)c4ccc(cc4)N1)CC3)CC2 | 13.1%
3 | Cn1c(=S)c2[nH]c(SCc3cccnc3)nc2n(C)c1=O | 0.274%
4 | Nc1ncnc2nc[nH]c12.Nc1ncnc2nc[nH]c12.[Cl][Pt]([Cl])([Cl])[Cl] | 4.22%
5 | CSC1(SC2=NCCN2)SC2(NCCN2)S1 | -0.372%
6 | N=C(N)S[C@H]1c2ccccc2-c2cc([N+](=O)[O-])ccc21 | -0.855%
7 | c1nc(NCCc2cnc[nH]2)c2[nH]cnc2n1 | 6.94%
8 | COc1ccc2c(c1)Cc1cc(N=[N+]([O-])c3ccc4c(c3)Cc3cc(OC)ccc3-4)ccc1-2 | -17.3%
9 | C(=N/Nc1nnc2c(n1)[nH]c1ccccc12)/c1cccnc1 | 1.85%
10 | O=C(CC(=O)c1ccncc1)c1ccccc1 | 13.8%
11 | O=S(=O)(O)c1cc(O)c2c(N=Cc3ccccc3O)cc(S(=O)(=O)O)cc2c1 | 8.24%
12 | CC(C)(C)C(=O)[C@H]([C@@H](c1ccccc1)N1CCOCC1)N1CCOCC1 | 16.7%
13 | BrC(c1cccc2ccccc12)c1cccc2ccccc12 | -5.96%
14 | C/C(=N/Nc1ccc2ccccc2n1)c1ccccc1O | 2.32%
15 | O[C@@H](C1=C/C(=C\c2ccncc2)c2ccccc21)c1ccncc1 | -26.9%
16 | Nc1cccc(OCc2nc(N)nc(N)c2-c2ccc(Cl)cc2)c1 | -4.61%
17 | CN(C)c1ccc(/C=N\NC(=O)c2cnc3ccccc3c2)cc1 | 1.4%
18 | Cc1ccc(S(=O)(=O)Nc2cc(=O)[nH]c3c2CCC3)cc1 | 9.14%
19 | Cc1ccc2c(c1)N[C@H](c1ccc(C(=O)O)cc1)c1cccn1-2 | -7.71%
20 | COc1cc(Cl)c(CC(=O)c2c[nH]c3ccccc23)cc1OC | 26.5%

Row | SMILES | activity change, negative = inhibition
21 | Cn1c(=O)c2[nH]c(SCc3ccccn3)nc2n(C)c1=S | 13%
22 | Nc1nc(SCc2ccccc2[N+](=O)[O-])c2[nH]cnc2n1 | 14.4%
23 | COCCn1c(=O)c(-c2ccccc2)nc2cnc(Oc3ccccc3)nc21 | -6.49%
24 | Cn1ncc2c(NCCc3ccccc3)nc(Cl)nc21 | 2.58%
25 | COc1ccc(Oc2ncc3nc(C)c(=O)n(-c4ccc(OC)cc4)c3n2)cc1 | -15.1%
26 | CN[C@@H](c1ccncc1)[C@@H](NC)c1ccncc1 | -1.07%
27 | CCCCSCc1nc2nc(Cl)c(Cl)nc2[nH]1 | -24.8%
28 | CC(C)N1CCN(c2ccncc2S(=O)(=O)N2CCCCC2)CC1 | -81.6% (active)
29 | Nc1nc(SCCc2ccccc2)c2[nH]cnc2n1 | 15.6%
30 | CN(C)C[C@H]1CCC[C@@H](CN(C)C)C1=O | -4.78%
31 | O=C1C2=C(Nc3cc([N+](=O)[O-])ccc3N2)O[C@@H]1c1c[nH]c2ccc(COc3ccccc3)cc12 | 6.34%
32 | O=S(=O)(c1cnccc1N1CCN(CCO)CC1)N1CCCC1 | 4.17%
33 | C[C@](O)(c1ccccc1)c1nccc2ccccc12 | 3.41%
34 | O=c1oc2cc(N=Cc3ccc4c(c3)OCO4)ccc2c2ccccc12 | 12.7%
35 | C=C[C@]1(C)C[C@H](OC(=O)CO)[C@]2(C)C3C(=O)CC[C@]3(CC[C@H]2C)[C@H](C)[C@H]1O (stereo not given in full) | -4.75%
36 | O=C(O)c1ccc(SSc2ccc(C(=O)O)cn2)nc1 | 5.74%
37 | O=C(CSc1nc2ccc([N+](=O)[O-])cc2s1)c1ccc2ccccc2c1 | 9.35%
38 | COc1ccc2c(Cl)cc(NC(=S)Nc3ccccc3)nc2c1 | 12.1%
39 | Nc1[nH]c(=S)[nH]c(=O)c1N=Nc1c(Br)cc(S(N)(=O)=O)cc1Br | -0.337%
40 | Cn1c(=O)c2[nH]c(CCCCc3nc4c([nH]3)c(=O)n(C)c(=S)n4C)nc2n(C)c1=S | -2.84%

Assay: Stat Signaling Pathway (AID 446);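 also: ME-180 cervical cancer cells given 40 pM IL-6 alongside compound; SIE-controlled beta-lactamase reporter measured as 460/530 nm FRET emission ratio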
Details: ME-180 (cervical carcinoma) SIE beta-lactamase reporter, IL-6 stimulated, 5 h; at 7.69 µM (top of the series) unless noted
Procedure, shortened: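 Overnight-plated ME-180 cells bearing a STAT Inducible Element beta-lactamase reporter; 5 h co-exposure to compound and 40 pM IL-6; values normalized to 300 pM IL-6 and 125 nM JAK inhibitor controls.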

Row | SMILES | activity, negative = inhibition [%]
41 | N#C[C@H](c1ccccc1)N1CCCN([C@@H](C#N)c2ccccc2)C1c1ccccc1O (stereo not given in full) | 6.35
42 | O=C1CNCCCN2CCN(CCCNCC(=O)Nc3ccc(cc3)S(=O)(=O)c3ccc(cc3)NC(=O)CNCCCN3CCN(CCCNCC(=O)Nc4ccc(cc4)S(=O)(=O)c4ccc(cc4)N1)CC3)CC2 | -11
43 | Cn1c(=S)c2[nH]c(SCc3cccnc3)nc2n(C)c1=O | 1.06
44 | Nc1ncnc2nc[nH]c12.Nc1ncnc2nc[nH]c12.[Cl][Pt]([Cl])([Cl])[Cl] | -3.14
45 | CSC1(SC2=NCCN2)SC2(NCCN2)S1 | 5.32
46 | N=C(N)S[C@H]1c2ccccc2-c2cc([N+](=O)[O-])ccc21 | -2.76
47 | c1nc(NCCc2cnc[nH]2)c2[nH]cnc2n1 | 0.609
48 | COc1ccc2c(c1)Cc1cc(N=[N+]([O-])c3ccc4c(c3)Cc3cc(OC)ccc3-4)ccc1-2 | -1.13
49 | C(=N/Nc1nnc2c(n1)[nH]c1ccccc12)/c1cccnc1 | -7.13
50 | O=C(CC(=O)c1ccncc1)c1ccccc1 | 4.76
51 | O=S(=O)(O)c1cc(O)c2c(N=Cc3ccccc3O)cc(S(=O)(=O)O)cc2c1 | -1.77
52 | CC(C)(C)C(=O)[C@H]([C@@H](c1ccccc1)N1CCOCC1)N1CCOCC1 | 2.4
53 | BrC(c1cccc2ccccc12)c1cccc2ccccc12 | -2.07
54 | C/C(=N/Nc1ccc2ccccc2n1)c1ccccc1O | 7.92
55 | O[C@@H](C1=C/C(=C\c2ccncc2)c2ccccc21)c1ccncc1 | -15.9
56 | Nc1cccc(OCc2nc(N)nc(N)c2-c2ccc(Cl)cc2)c1 | 6.21
57 | CN(C)c1ccc(/C=N\NC(=O)c2cnc3ccccc3c2)cc1 | -7.11
58 | Cc1ccc(S(=O)(=O)Nc2cc(=O)[nH]c3c2CCC3)cc1 | -3.68
59 | Cc1ccc2c(c1)N[C@H](c1ccc(C(=O)O)cc1)c1cccn1-2 | -5.32
60 | COc1cc(Cl)c(CC(=O)c2c[nH]c3ccccc23)cc1OC | -15.8

Row | SMILES | activity, negative = inhibition [%]
61 | Cn1c(=O)c2[nH]c(SCc3ccccn3)nc2n(C)c1=S | -3.9
62 | Nc1nc(SCc2ccccc2[N+](=O)[O-])c2[nH]cnc2n1 | -8.39
63 | COCCn1c(=O)c(-c2ccccc2)nc2cnc(Oc3ccccc3)nc21 | -4.14
64 | Cn1ncc2c(NCCc3ccccc3)nc(Cl)nc21 | -19.5
65 | COc1ccc(Oc2ncc3nc(C)c(=O)n(-c4ccc(OC)cc4)c3n2)cc1 | -16.4
66 | CN[C@@H](c1ccncc1)[C@@H](NC)c1ccncc1 | -0.841
67 | CCCCSCc1nc2nc(Cl)c(Cl)nc2[nH]1 | -21.2
68 | CC(C)N1CCN(c2ccncc2S(=O)(=O)N2CCCCC2)CC1 | -6.7
69 | Nc1nc(SCCc2ccccc2)c2[nH]cnc2n1 | -1.34
70 | CN(C)C[C@H]1CCC[C@@H](CN(C)C)C1=O | 3.25
71 | O=C1C2=C(Nc3cc([N+](=O)[O-])ccc3N2)O[C@@H]1c1c[nH]c2ccc(COc3ccccc3)cc12 | 0.333
72 | O=S(=O)(c1cnccc1N1CCN(CCO)CC1)N1CCCC1 | 8.84
73 | C[C@](O)(c1ccccc1)c1nccc2ccccc12 | -8.29
74 | O=c1oc2cc(N=Cc3ccc4c(c3)OCO4)ccc2c2ccccc12 | -1.72
75 | C=C[C@]1(C)C[C@H](OC(=O)CO)[C@]2(C)C3C(=O)CC[C@]3(CC[C@H]2C)[C@H](C)[C@H]1O (stereo not given in full) | -4.08
76 | O=C(O)c1ccc(SSc2ccc(C(=O)O)cn2)nc1 | 15.8
77 | O=C(CSc1nc2ccc([N+](=O)[O-])cc2s1)c1ccc2ccccc2c1 | 8.96
78 | COc1ccc2c(Cl)cc(NC(=S)Nc3ccccc3)nc2c1 | 2.27
79 | Nc1[nH]c(=S)[nH]c(=O)c1N=Nc1c(Br)cc(S(N)(=O)=O)cc1Br | 12
80 | Cn1c(=O)c2[nH]c(CCCCc3nc4c([nH]3)c(=O)n(C)c(=S)n4C)nc2n(C)c1=S | -5.06
